From PubChem
Mtb BioA inh – BioA (M. tuberculosis) enzyme inhibition | purified M. tuberculosis BioA enzyme, plate reader | inhibition, % at 9.99 µM | hit rate 0.096% among 360,000 | AID 602481; in the data active = inhibition above about 40%
FadD28 binding – M. tuberculosis FadD28 bisubstrate binding inhibition | FadD28 bisubstrate probe binding, fluorescence polarization | inhibition, % at 12.5 µM | hit rate 0.22% among 360,000; in the data active = inhibition above about 8.5%, passing the limit was not always enough
UGM FP inh – Mtb UDP-galactopyranose mutase inhibition; P9WIQ1; purified UGM, fluorescence polarization probe displacement; inhibition, % at 10 µM; hit rate 0.06% among 320,000; AID 504406; in the data active = inhibition above about 10%, passing the limit was not always enough
Target sequence (P9WIQ1 whole entry, looked up): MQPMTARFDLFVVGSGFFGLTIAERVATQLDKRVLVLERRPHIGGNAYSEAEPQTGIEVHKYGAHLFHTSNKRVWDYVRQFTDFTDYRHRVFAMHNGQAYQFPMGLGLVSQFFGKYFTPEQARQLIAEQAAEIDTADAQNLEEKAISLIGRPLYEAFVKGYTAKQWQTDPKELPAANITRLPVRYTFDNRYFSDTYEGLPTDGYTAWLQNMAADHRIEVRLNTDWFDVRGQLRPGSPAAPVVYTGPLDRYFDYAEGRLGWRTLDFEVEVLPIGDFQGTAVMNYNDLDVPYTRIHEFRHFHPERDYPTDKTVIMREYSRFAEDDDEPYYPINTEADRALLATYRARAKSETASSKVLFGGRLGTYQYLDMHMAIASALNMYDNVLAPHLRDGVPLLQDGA
Rv3671c protease – inhibitors of M. tuberculosis serine protease Rv3671c | AID 2606 | inhibition, % at 5.96 µM | hit rate 0.048% among 320,000; in the data active = inhibition above about 38%;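 note: extracellular domain of Rv3671c used as enzyme; 0% = enzyme with DMSO and 100% = no enzyme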
TcdB inh – inhibitors of Clostridioides difficile toxin B glycohydrolase; P18177; inhibition, % at 9.99 µM; hit rate 0.24% among 350,000; TcdB glycohydrolase enzymatic assay, plate reader; in the data active = inhibition above about 10%
RecA intein inh – blocks M. tuberculosis RecA intein splicing; cell-free RecA intein splicing, fluorescence; inhibition, % (test concentration not listed); hit rate 0.75% among 290,000; P9WHJ3; in the data active = inhibition above about 30%;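 note: 0% = vehicle wells and 100% = reference inhibitor control wells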
Starred values were filed as active, the others as inactive; nt = no result given; ! = a repeat was not active. Hits are enriched below; roughly 0.9% of the tested compounds scored in any of these assays.

SMILES	Mtb BioA inh	FadD28 binding	UGM FP inh	Rv3671c protease	TcdB inh	RecA intein inh
C[C@H](CO)N1C[C@H](C)[C@@H](CN(C)S(=O)(=O)c2ccccc2)OCCCC[C@H](C)Oc2ccc(NS(=O)(=O)c3cccs3)cc2C1=O	1	nt	nt	nt	0	nt
O=C(NCCSc1ccc(Cl)cc1)c1ccc(CN2CCOCC2)cc1	nt	-2	2	1	0	-6
O=C(O)C1(P(=O)(c2ccccc2)c2ccccc2)CCCC1	0	-4	1	-6	0	-1
N#C/C(=C/c1ccc(O)c(O)c1)c1nc2ccccc2[nH]1	-3	12*	-3	8	-1	-1
COc1ccc2cc3c(nc2c1)OCC3	-2	0	3	-6	11*	2
CCN1CC(CNCc2cn(-c3ccc(OC)cc3)nc2-c2ccccc2Cl)CC1=O (stereo not given)	nt	-6	-1	9	11*	7
O=C(O)c1cc(-c2ccccc2)nc2ccccc12	-1	0	-2	5	2	4
CCCCCCOC(=O)c1ccc(OC(=O)c2cccnc2)cc1	0	-1	-2	2	nt	61*
C[C@@H]1CN([C@@H](C)CO)C(=O)Cc2cc(NC(=O)Nc3cccc4ccccc34)ccc2O[C@H]1CN(C)C(=O)Nc1ccccc1	-1	nt	nt	nt	-1	nt
CCOc1ccc(S(=O)(=O)NCc2ccccc2Cl)cc1C(N)=O	nt	-1	-1	-4	20*	-2
O=C(Nc1ccc([N+](=O)[O-])cc1)Nc1ccc(OC(F)F)c(Cl)c1	nt	13*	-2	-500	nt	nt
O=C1CC(=O)N(Cc2ccco2)C(=S)N1	0	29*	-6	-36	nt	2
CCCc1[nH]nc2c1C(c1ccc(OC(=O)N3CCOCC3)cc1)C(C#N)=C(N)O2 (stereo not given)	2	2	1	4	1	48*
NC(=O)C1CCN(C2=C(NS(=O)(=O)c3ccccc3)C(=O)c3ccccc3C2=O)CC1	nt	0	1	-7	1	-1
Cc1ccccc1-n1nnnc1Sc1nnnn1-c1ccccc1	0	-2	1	10	nt	nt
COC(=O)[C@H]1[C@H](CO)[C@H]2Cn3c(ccc(-c4ccc(F)cc4)c3=O)[C@H]2N1Cc1ccccn1	2	nt	nt	nt	-1	nt
O=C(O)c1cccc(NN=C2c3ccccc3-c3ccccc32)c1	nt	13*	nt	nt	1	-5
O=C(O)c1ccc(-c2nc3ccccc3[nH]2)cc1	nt	-1	1	-8	1	12
O=C(C[C@H]1C=C[C@@H](NC(=O)CC2CC2)[C@@H](CO)O1)NCc1ccc(-c2ccccc2)cc1	nt	nt	nt	nt	0	nt
CN1C(=O)c2ccc(C(=O)Nc3cccnc3)cc2C1=O	31	1	0	nt	1	-1
NC(=O)Nc1ccc(Nc2ccccc2)cc1	nt	-4	2	7	15*	20
Cc1[nH]nc2c1C(C1CC=CCC1)C(C#N)=C(N)O2 (stereo not given)	0	-5	0	-1	nt	nt
O=C(CN1CCOCC1)NCC[C@H]1CC[C@@H](NS(=O)(=O)c2ccc(F)cc2)[C@@H](CO)O1	-1	nt	nt	nt	-1	nt
COc1ccc2c3c(n(C)c2c1)[C@@H](CO)N(C(=O)C1CCOCC1)CC31CCN(Cc2cccc(F)c2)CC1	nt	nt	nt	nt	0	nt
Cn1ncc(Cl)c1C(=O)N/N=C/c1cccc(OC2CSC2)c1	nt	1	1	-1	23*	0
SMILES	Mtb BioA inh	FadD28 binding	UGM FP inh	Rv3671c protease	TcdB inh	RecA intein inh
COc1cccc(C(=O)N2C[C@H]3[C@@H](c4ccccc42)[C@@H](CO)N3C(=O)c2ccccc2)c1	-2	nt	nt	nt	-1	nt
O=C(O)c1cccc(-n2cccc2/C=C\[N+](=O)[O-])c1	nt	1	1	2	1	-3
COc1cc(/C=N/NC(=O)c2c(C)nc3ccc(Cl)cn23)cc(OC)c1OC	-2	-1	0	nt	13*	0
CS(=O)(=O)N1CC2(C1)[C@@H](c1ccccc1)[C@H](CO)N2Cc1ccc(F)cc1	nt	nt	nt	nt	0	nt
Cc1nc2[nH]c(=S)[nH]c2c(=O)[nH]1	0	-3	nt	nt	29*	nt
CCCNC(=O)Nc1ccc2c(c1)OC[C@@H](C)N(C(=O)CC)C[C@@H](C)[C@H](OC)CN(C)C2=O	nt	nt	nt	nt	-1	nt
CN1CCN(C(=O)C[C@H]2C[C@H]3c4cc(NC(=O)C5CCOCC5)ccc4O[C@H]3[C@@H](CO)O2)CC1	-1	nt	nt	nt	2	nt
CN(C)S(=O)(=O)c1cc(NC(=O)CSc2ncc(C(F)(F)F)cc2Cl)ccc1Cl	nt	13*	0	-39	nt	10
CC(=O)OCCCNc1cc(Sc2ccc(Cl)cc2)c2nonc2c1[N+](=O)[O-]	nt	-2	-1	2	-1	25
FC(F)(F)c1cc(Cl)c2nc(-c3ccccc3)c(Cc3ccsc3)n2c1	nt	nt	nt	nt	10*	nt
CC1(C)CC(=O)C2=C(C1)Nc1[nH]n(-c3ccccc3)c(=O)c1C2c1ccc2c(c1)OCO2 (stereo not given)	-2	-3	nt	nt	nt	69*
COC(=O)Cn1cc(C=C2C(=O)N(C)C(=O)N(C)C2=O)c2ccccc21	nt	nt	14*	-12	0	2
COc1ccc(CN(C)C[C@@H]2Oc3c(NS(=O)(=O)c4ccc(C)cc4)cccc3C(=O)N([C@H](C)CO)C[C@@H]2C)cc1	-1	nt	nt	nt	-2	nt
COc1cccc(NC(=O)Nc2ccc3c(c2)C(=O)N(C)C[C@@H](OC)[C@@H](C)CN(C)[C@H](C)CO3)c1	-3	nt	nt	nt	0	nt
COc1ccc(-c2cc(C#N)nc(Cl)n2)cc1	nt	-3	-1	6	1	40*
Cc1cc2c(SCC(=O)Nc3cccc(O)c3)ncnc2s1	1	19*	nt	nt	-1	nt
CN1C(=O)NC(c2ccccc2[N+](=O)[O-])C2=C1CC(C)(C)CC2=O (stereo not given)	nt	0	-1	3	0	0
Cc1ccc(NS(=O)(=O)c2cc([N+](=O)[O-])ccc2NNC(=S)Nc2cccc(Cl)c2)c(C)c1	nt	8.6*	-3	-25	nt	3
C/C=C/c1ccc([C@@H]2[C@@H](CO)N3C(=O)CN(Cc4ccc(C)cc4)C[C@H]23)cc1	nt	nt	nt	nt	-1	nt
CCCNC(=O)N1CC2(CN(C(=O)CC)C2)c2c(n(C)c3cc(OC)ccc23)[C@@H]1CO	nt	nt	nt	nt	1	nt
Cc1ccc([N+](=O)[O-])cc1-c1ccc(/C=C(\C#N)c2[nH]nc(N)c2C#N)o1	-2	9.4*	0	-28	2	nt
O=C1/C(=C/c2cccs2)SC(=S)N1NS(=O)(=O)c1ccccc1	1	-2	1	2	-6	15
CC1(C)CC(=O)C(C=Nc2ccc(O)cc2)=C(O)C1	-2	-3	1	-1	32*	-6
C[C@H](CO)N1C[C@H](C)[C@H](CN(C)Cc2ccc(Cl)c(Cl)c2)Oc2ccc(NS(=O)(=O)c3cn(C)cn3)cc2C1=O	9	nt	nt	nt	1	nt
COc1cccc(NC(=O)N(C)C[C@@H]2Oc3cc(C#Cc4ccc(F)cc4)ccc3S(=O)(=O)N([C@@H](C)CO)C[C@H]2C)c1	-7	nt	nt	nt	1	nt
